RPL19A TOR yeast: alters RPL19A-GFP fluorescence in TOR pathway yeast screen; S. cerevisiae RPL19A-GFP strain, flow cytometry, 3 h; active compounds read low; percent response vs DMSO, % at 10 µM; actives 0.3% (n = 330,000); AID 2025;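 active = percent response vs DMSO below 50%; inconclusive = fewer than 70 events counted for the yeast strain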;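 also: median channel GFP fluorescence of the barcoded RPL19A-GFP strain; ratio of sample median GFP to plate DMSO average so 100% = DMSO; lower means less RPL19A-GFP as with rapamycin TOR inhibition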
AGP1-GFP MLPCN: modulators of TOR pathway AGP1-GFP in S. cerevisiae; S. cerevisiae AGP1-GFP multiplex flow cytometry, 3 h; GFP as percent of DMSO wells; GFP response vs DMSO, % at 10 µM; actives 0.02% (n = 320,000); AID 2066;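 active = GFP response relative to DMSO above a set limit, near screen average plus 3 SD, cut at about 150% in these data; inconclusive = fewer than 70 cells counted for the yeast strain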;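 also: median GFP channel fluorescence of the gated AGP1 strain per well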
LAP4-GFP MLPCN: yeast TOR pathway LAP4-GFP modulation | S. cerevisiae LAP4-GFP multiplex, flow cytometry GFP, 3 h; median GFP as percent of DMSO wells | GFP response vs DMSO, % at 10 µM | actives 0.34% (n = 320,000);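 active = GFP response vs DMSO above a set limit, about the screen mean plus 3 SD, cut at about 150% in these data; inconclusive = under 70 cell events counted for the yeast strain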
MEP2-GFP yeast: yeast TOR pathway MEP2-GFP modulation. actives 0.51% (n = 330,000). GFP response vs DMSO, % at 10 µM. S. cerevisiae MEP2-GFP strain, flow cytometry GFP, 3 h; 100% = DMSO control level. AID 2016;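 active = GFP response versus DMSO above a set limit, roughly screen mean plus 3 SD, cut at about 180% in these data; inconclusive = fewer than 70 cells counted for a yeast strain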;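 also: median GFP fluorescence of the barcode-gated MEP2-GFP cells per well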
CIT2 TOR yeast: yeast TOR pathway CIT2-GFP modulation; S. cerevisiae CIT2-GFP strain, flow cytometry, 3 h; 100 means same as DMSO wells; GFP response vs DMSO, % at 10 µM; actives 0.065% (n = 320,000);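 active = GFP response relative to DMSO above a set limit, near the screen mean plus 3 SD, cut at about 150% in these data; inconclusive = Fewer than 70 cells measured for a yeast strain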;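 also: ratio of well median GFP fluorescence to mean of DMSO wells on the plate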
LAP4-GFP pick2: yeast LAP4-GFP modulation, second cherry pick. GFP response vs DMSO, % at 10 µM. S. cerevisiae LAP4-GFP strain, flow cytometry GFP, 3 h. actives 20% (n = 590). shares compounds with LAP4-GFP MLPCN;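 active = GFP signal as percent of the solvent control above about 150%, meaning raised reporter expression, limit read from the data; inconclusive = fewer than 70 cells counted in the well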;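 also: ratio of well median GFP fluorescence to plate DMSO mean so 100% = DMSO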
MEP2 cherry2: second confirmation of modulators of TOR reporter MEP2-GFP in yeast; shares compounds with LAP4-GFP MLPCN; S. cerevisiae MEP2-GFP strain, flow cytometry GFP, 3 h; GFP response vs DMSO, % at 10 µM; actives 10% (n = 590); AID 2622;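 active = GFP signal above 150% of the solvent control wells, that is a rise of more than half; inconclusive = fewer than 70 yeast cells counted in the well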;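 also: median channel GFP fluorescence of all gated yeast cells per well; ratio of median GFP to plate DMSO average so 100% = DMSO level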
RPL19A-GFP pick2: reconfirmed modulator of RPL19A-GFP TOR reporter in yeast; AID 2623; actives 3% (n = 590); GFP response vs DMSO, % at 10 µM; S. cerevisiae RPL19A-GFP strain, flow cytometry GFP, 3 h; active compounds read low; 100% means same as DMSO wells; shares compounds with LAP4-GFP MLPCN;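 active = under 65% GFP response relative to DMSO; inconclusive = yeast strain with under 70 measured events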;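 also: median GFP channel fluorescence per well over the all cells gate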
CIT2 GFP CP2: yeast CIT2-GFP TOR reporter modulation, second cherry pick; shares compounds with LAP4-GFP MLPCN; S. cerevisiae CIT2-GFP strain, flow cytometry GFP, 3 h; DMSO control wells read 100%; GFP response vs DMSO, % at 10 µM; actives 8% (n = 590); AID 2624;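 active = GFP response vs DMSO above about 150%, limit read from the data; inconclusive = fewer than 70 events counted for a yeast strain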;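 also: median green fluorescence per well over all gated yeast cells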
AGP1-GFP pick2: second confirmation of modulators of TOR reporter AGP1-GFP in yeast. shares compounds with LAP4-GFP MLPCN. S. cerevisiae AGP1-GFP strain, flow cytometry GFP, 3 h. percent response vs DMSO, % at 10 µM. 590 tested, under 10 active. AID 2643;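 active = over 150 percent of DMSO response; inconclusive = yeast strain measured with under 70 events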;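 also: median GFP channel fluorescence over all cells without mother daughter split; sample median GFP divided by mean DMSO control so 100% equals DMSO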
Yeast autofluor: counter-screen for compound autofluorescence in yeast s288c cells. fluorescence change (kMESF span) at 33 µM. S. cerevisiae s288c, 520 nm autofluorescence, flow cytometry, 3 h; active compounds read high; zero means same as solvent-only cells. AID 2757. 610 tested, under 10 active. shares compounds with LAP4-GFP MLPCN;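 active = fluorescence span over the dose series, or activity score, above about 33, limit read from the data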
* marks the source's active call; other numbers are inactive results; ? = inconclusive; . = not tested or not shown; + = active, no number. Hits are enriched below; roughly 0.93% of the tested compounds scored in any of these assays.

SMILES	RPL19A TOR yeast	AGP1-GFP MLPCN	LAP4-GFP MLPCN	MEP2-GFP yeast	CIT2 TOR yeast	others
COc1cccc(C2C(C(=O)Nc3nc4ccccc4s3)=C(C)NC3=C2C(=O)CC(C)(C)C3)c1OC (stereo unspecified)	93	91	90	98	95
CCCN(CCO)CCCc1ccccc1	90	94	96	95	97
COc1ccc(N=Nc2ccc(O)c3ncccc23)cc1	96	98	215*	116	102	Yeast autofluor=0.51
O=C(N[C@@H](Cc1ccccc1)C(=O)N[C@@H](Cc1ccccc1)C(=O)O)OCc1ccccc1	105	107	99	106	101
CC1=C(C(=O)NCc2ccccc2)C(c2cccnc2)n2ncnc2N1 (stereo unspecified)	87	86	90	89	88
CC(=O)c1c(O)cc(=O)oc1-c1ccc(C)cc1	90	97	87	87	91
O=C1C(Cl)=C(Nc2ccccc2O)C(=O)N1CCc1ccccc1	103	97	99	104	98	Yeast autofluor=0.4
CC(=O)N(C(C)=O)c1ncnc2c1c(-c1ccc(Cl)cc1)nn2C(C)(C)C	95	97	96	93	90	LAP4-GFP pick2=96;MEP2 cherry2=100;RPL19A-GFP pick2=98;CIT2 GFP CP2=94;AGP1-GFP pick2=92;Yeast autofluor=-0.2
CCOC(=O)c1cc(-c2ccc(/C=C3/C(=O)NC(=O)C(C#N)=C3C)o2)ccc1Cl	67	64	151*	108	87	Yeast autofluor=1.2
COc1ccc(C2=NN(C(=O)c3ccccc3)C(c3ccc(OC)c(OC)c3)C2)c(OC(C)=O)c1 (stereo unspecified)	95	83	101	+	113	LAP4-GFP pick2=102;MEP2 cherry2=105;RPL19A-GFP pick2=100;CIT2 GFP CP2=104;AGP1-GFP pick2=99
Cc1ccc2c(c1)nnn2C1CCN(CC(=O)Nc2ccc(F)cc2)CC1	104	99	120	96	80
COc1ccc(C(=O)/C=C2/C(=O)Nc3ccccc32)c(OC)c1	94	88	137	87	80	Yeast autofluor=0.1
CCOC(=O)c1cnc(-n2nc(C)cc2C)nc1NNc1ncc(-c2ccccc2)cn1	100	101	124	110	100
COc1ccc(NC(=O)/C(C#N)=C/c2ncc([N+](=O)[O-])n2C)c(OC)c1	100	104	182*	134	117	Yeast autofluor=2.3
Cc1ccc(C(=O)NNC(=S)NC(=O)c2ccco2)cc1	92	107	237*	120	78	Yeast autofluor=1.9
N=c1c(C(=O)NC2CCCCC2)cc2c(=O)n3ccccc3nc2n1Cc1ccccc1	97	89	97	98	97
COCCOc1ccc(C(F)(F)F)cc1NC(=O)COC(=O)c1cc([N+](=O)[O-])ccc1N1CCOCC1	102	99	96	104	111
O=C1C(Cl)=C(N2CCCCCC2)C(=O)N1c1ccccc1Cl	104	95	91	104	96
Cc1c(NC(=O)CN2CCN(c3ccccc3)CC2)c(=O)n(-c2ccccc2)n1C	90	.	103	94	103
Cc1noc(NS(=O)(=O)c2ccc(NC(=O)CSc3nnc4c(n3)[nH]c3ccccc34)cc2)c1C	101	104	92	96	100
CCc1ccc(C2=NN(C(=O)OC)C(O)(C(F)(F)F)C2)cc1 (stereo unspecified)	99	104	106	99	104
